# Measurements: the supplement of paper PMC8728848
# This excerpt belongs to a sample that is enriched for the strongest signals.
# Legend:
# Test in all cases: glycan array binding signal (z-score within array); higher = stronger binding
# Conditions in all cases: glycan notation: IUPAC condensed, linker removed
# [1] = target: Fuc(a1-2)Gal(b1-3)GlcNAc(b1-3)[Gal(b1-4)GlcNAc(b1-6)]Gal(b1-4)Glc
# Outline: (§1)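 Columns mapping to the same glycan were averaged after glycan names were converted to IUPAC-condensed notation. The data come from 3228 arrays in the Consortium for Functional Glycomics database, limited to those with an available protein sequence. Binding is reported as a within-array Z-score averaged across arrays of one protein sequence and across linkers.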
# [2] = target: Fuc(a1-2)Gal(b1-4)[Fuc(a1-3)]GlcNAc
# Outline: as §1
# [3] = target: Fuc(a1-2)[Gal(a1-3)]Gal(b1-4)GlcNAc(b1-2)Man(a1-3)[Fuc(a1-2)[Gal(a1-3)]Gal(b1-4)GlcNAc(b1-2)Man(a1-6)]Man(b1-4)GlcNAc(b1-4)GlcNAc
# Outline: as §1
# [4] = target: Fuc(a1-2)[Gal(a1-3)]Gal(b1-4)GlcNAc(b1-2)Man(a1-3)[Fuc(a1-2)[Gal(a1-3)]Gal(b1-4)GlcNAc(b1-2)Man(a1-6)]Man(b1-4)GlcNAc(b1-4)[Fuc(a1-6)]GlcNAc
# Outline: as §1
# [5] = target: Fuc(a1-2)[Gal(a1-3)]Gal(b1-4)[Fuc(a1-3)]Glc
# Outline: as §1
# [6] = target: Fuc(a1-2)[GalNAc(a1-3)]Gal(b1-4)GlcNAc(b1-2)Man(a1-3)[Fuc(a1-2)[GalNAc(a1-3)]Gal(b1-4)GlcNAc(b1-2)Man(a1-6)]Man(b1-4)GlcNAc(b1-4)GlcNAc
# Outline: as §1
# [7] = target: Fuc(a1-2)[GalNAc(a1-3)]Gal(b1-4)GlcNAc(b1-3)Gal(b1-4)GlcNAc
# Outline: as §1
# [8] = target: Fuc(a1-2)[GalNAc(a1-3)]Gal(b1-4)GlcNAc(b1-3)Gal(b1-4)GlcNAc(b1-3)Gal(b1-4)GlcNAc
# Outline: as §1
# Gal(b1-3)GlcNAc = target: Gal(b1-3)GlcNAc
# Outline: as §1
# [9] = target: Gal(b1-3)GlcNAc(b1-3)Gal(b1-4)Glc
# Outline: as §1
# [10] = target: Gal(b1-3)[Neu5Ac(b2-6)]GalNAc
# Outline: as §1
# [11] = target: Gal(b1-4)GlcNAc(b1-3)Gal(b1-4)Glc
# Outline: as §1
# [12] = target: Gal(b1-4)GlcNAc(b1-3)Gal(b1-4)GlcNAc(b1-3)Gal(b1-4)GlcNAc
# Outline: as §1
# [13] = target: GalNAc(a1-3)GalNAc(a1-3)Gal(a1-4)Gal(b1-4)GlcNAc
# Outline: as §1
# [14] = target: GalNAc(b1-3)Gal(a1-6)Gal(b1-4)Glc
# Outline: as §1
# [15] = target: GlcNAc(a1-4)Gal(b1-4)GlcNAc(b1-3)Gal(b1-4)GlcNAc(b1-3)Gal(b1-4)GlcNAc
# Outline: as §1
# [16] = target: GlcNAc(a1-6)Gal(b1-4)GlcNAc
# Outline: as §1
# GlcNAc(b1-3)Gal = target: GlcNAc(b1-3)Gal
# Outline: as §1
# Kdn(a2-3)Gal(b1-3)GlcNAc = target: Kdn(a2-3)Gal(b1-3)GlcNAc
# Outline: as §1
# Man(b1-4)GlcNAc = target: Man(b1-4)GlcNAc
# Outline: as §1
# [17] = target: Neu5Ac(a2-3)Gal(b1-3)[Fuc(a1-4)]GlcNAc(b1-3)Gal(b1-3)[Fuc(a1-4)]GlcNAc
# Outline: as §1
# Neu5Ac(a2-3)Gal(b1-4)Glc = target: Neu5Ac(a2-3)Gal(b1-4)Glc
# Outline: as §1
# [18] = target: Neu5Ac(a2-3)Gal(b1-4)GlcNAc(b1-3)Gal(b1-4)GlcNAc
# Outline: as §1
# [19] = target: Neu5Ac(a2-3)Gal(b1-4)GlcNAc(b1-3)GalNAc
# Outline: as §1
# [20] = target: Neu5Ac(a2-3)[Neu5Ac(a2-6)]GalNAc
# Outline: as §1
# Neu5Ac(a2-6)Gal(b1-4)Glc = target: Neu5Ac(a2-6)Gal(b1-4)Glc
# Outline: as §1
# [21] = target: Neu5Ac(a2-6)Gal(b1-4)GlcNAc(b1-3)Gal(b1-4)GlcNAc(b1-3)Gal(b1-4)GlcNAc
# Outline: as §1
# [22] = target: Neu5Ac(a2-6)Gal(b1-4)GlcNAc(b1-3)Gal(b1-4)[Fuc(a1-3)]GlcNAc(b1-3)Gal(b1-4)[Fuc(a1-3)]GlcNAc
# Outline: as §1
# Neu5Ac(a2-6)GalNAc = target: Neu5Ac(a2-6)GalNAc
# Outline: as §1
# [23] = target: Neu5Gc(b2-6)Gal(b1-4)GlcNAc
# Outline: as §1
binder,measurement,setting,value
Gal 3 (Canis lupus) (protein) MADSFSLNDALSGSGNPNPQGWPGPWGNQPAGAGGYPGASYPGAYPGQAPPGGYPGQAPPGGYPGQAPPGGYPGQAPPGGYPGQAPPGGYPGQAPPGTYPGPTAPAYPGPTAPGTQPGQPSGPGAYPPPGQPSAPGAYPAAGPFGIPAGPLTVPYDLPLPGGVKPRMLITILGTVRPSANRLALDFKRGNDVAFHFNPRFNEDNKRVIVCNTKLDNIWGKEERQAAFPFESGKPFKIQVLVESDHFKVAVNDAHLLQYNHRMKNLPEISKLGISGDIDLTSASYAMI,glycan array binding signal (z-score),[1],-0.147
same,glycan array binding signal (z-score),[2],-0.259
same,glycan array binding signal (z-score),[3],7.41
same,glycan array binding signal (z-score),[4],4.22
same,glycan array binding signal (z-score),[5],-0.118
same,glycan array binding signal (z-score),[6],7.54
same,glycan array binding signal (z-score),[7],5.05
same,glycan array binding signal (z-score),[8],5.42
same,glycan array binding signal (z-score),Gal(b1-3)GlcNAc,-0.231
same,glycan array binding signal (z-score),[9],-0.074
same,glycan array binding signal (z-score),[10],-0.259
same,glycan array binding signal (z-score),[11],0.512
same,glycan array binding signal (z-score),[12],5.09
same,glycan array binding signal (z-score),[13],-0.258
same,glycan array binding signal (z-score),[14],-0.254
same,glycan array binding signal (z-score),[15],3.48
same,glycan array binding signal (z-score),[16],-0.252
same,glycan array binding signal (z-score),GlcNAc(b1-3)Gal,-0.264
same,glycan array binding signal (z-score),Kdn(a2-3)Gal(b1-3)GlcNAc,-0.149
same,glycan array binding signal (z-score),Man(b1-4)GlcNAc,-0.261
same,glycan array binding signal (z-score),[17],-0.23
same,glycan array binding signal (z-score),Neu5Ac(a2-3)Gal(b1-4)Glc,-0.247
same,glycan array binding signal (z-score),[18],0.679
same,glycan array binding signal (z-score),[19],-0.205
same,glycan array binding signal (z-score),[20],-0.261
same,glycan array binding signal (z-score),Neu5Ac(a2-6)Gal(b1-4)Glc,-0.246
same,glycan array binding signal (z-score),[21],5.91
same,glycan array binding signal (z-score),[22],-0.23
same,glycan array binding signal (z-score),Neu5Ac(a2-6)GalNAc,-0.257
same,glycan array binding signal (z-score),[23],-0.25
